Rows were chosen to be rich in hits. Some 5.9% of all compounds tested hit in one or more screens of this group.
GLP-1R agonist = GLP-1 receptor (human) agonism; P43220; HEK293 GLP-1R CRE-luciferase, luminescence, 4-6 h; cells express a hypersensitive GLP-1R form; Potency, µM (top dose mostly 45.6 µM), actives largely listed as activators; 380,000 tested, 0.007% active; AID 624172
Target sequence (P43220 whole entry, looked up): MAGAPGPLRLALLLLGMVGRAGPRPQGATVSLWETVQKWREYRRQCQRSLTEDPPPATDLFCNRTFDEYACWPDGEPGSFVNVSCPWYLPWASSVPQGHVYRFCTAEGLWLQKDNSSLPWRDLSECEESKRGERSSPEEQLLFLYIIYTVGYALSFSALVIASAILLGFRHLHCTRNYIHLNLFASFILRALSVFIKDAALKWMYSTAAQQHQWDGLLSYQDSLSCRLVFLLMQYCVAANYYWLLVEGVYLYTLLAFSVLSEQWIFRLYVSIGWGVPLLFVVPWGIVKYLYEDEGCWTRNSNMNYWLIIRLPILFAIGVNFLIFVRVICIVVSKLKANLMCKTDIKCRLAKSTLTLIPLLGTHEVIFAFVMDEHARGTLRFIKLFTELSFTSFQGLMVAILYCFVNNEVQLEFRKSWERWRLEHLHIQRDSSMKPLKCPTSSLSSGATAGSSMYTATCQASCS
VP16 counter = counter-screen for ROR gamma inhibitors: Gal4-VP16 reporter; AID 2546; 310,000 tested, 3.5% active; Potency, µM (highest dose often 53.6 µM), hits mostly inhibitors; Drosophila S2 Gal4-VP16 UAS-luciferase, luminescence, 20 h;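 further: Gal4-VP16 expression switched on by copper sulfate through the metallothionein promoter; nearly all actives have a fitted effect of over 50% in size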
GLP1R cytotox = cytotoxicity counter-screen for GLP-1 receptor inverse agonists | HEK293 cAMP-luciferase reporter cells, luminescence, 24 h | Potency, µM (series often up to 38.3 µM), actives largely listed as inhibitors | 410,000 tested, 0.13% active;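 further: loss of luciferase light is scored as toxicity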
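Here, cytotoxicity is scored as loss of luminescence. The MLSMR collection was tested on cells seeded in medium containing 10% Nu serum, with a 24 hr compound exposure preceded by 12 hours of culture.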
GLP-1R inv ag = acts as inverse agonist at human GLP-1 receptor; P43220; 410,000 tested, 1.6% active; HEK293 GLP-1R CRE-luciferase, luminescence, 24 h; GLP-1R form is constitutively active; AID 624417; Potency, µM (series often up to 38.3 µM), hits mostly inhibitors; further: nearly all actives have a fitted effect of over 55% in size
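HEK293 cells stably co-expressing constitutively active GLP-1R and a cAMP-responsive luciferase reporter were seeded in DMEM with 10% Nu serum, given compounds after 12 h, and incubated 24 h at 37 deg C. Luminescence was then read.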
RORgamma inh = blocks mouse ROR gamma transcriptional activity; 310,000 tested, 5.4% active; P51450; AID 2551; Potency, µM (series often up to 53.6 µM), usual class: inhibitors; Drosophila S2 Gal4-RORgamma UAS-luciferase reporter, 20 h; further: nearly all actives have a fitted effect of over 60% in size
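Read-out: Photinus luciferase luminescence; inhibitors lower reporter signal. Insect Schneider cells with Gal4-ROR gamma fusion under metallothionein promoter, UAS reporter; 700 uM final copper sulfate induction, 20 hr, ambient temperature.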
Large screens that a line does not name were inactive; ! = repeats disagree. The call rests on the fitted dose curve; in most records, active means well fitted curve in the direction sought with a large enough effect; inconclusive means small, poorly fitted or top-dose-only effect, or another doubt; inactive means no such curve, though single readings can be large; an effect the other way counts as inactive or inconclusive.

O=C(Nc1cccc(-n2cccn2)c1)C1CCCN(Cc2cc3ccccc3[nH]2)C1 (stereo unspecified)	GLP-1R inv ag inconclusive
O=c1oc2ccccc2c2c1C1O[C@](c3ccsc3)(Cc3ccccc31)O2	none (no result: GLP-1R agonist, GLP1R cytotox, GLP-1R inv ag)
CCC(C)Oc1cc(-c2ccnc(Nc3cccc(Cl)c3)n2)ccn1 (stereo unspecified)	GLP-1R inv ag 11.2µM
COc1ccc(N2CCC(CNC(=S)Nc3cccc(OC)c3)C2)cc1 (stereo unspecified)	VP16 counter 5.62µM, RORgamma inh 3.16µM (no result: GLP-1R agonist, GLP1R cytotox, GLP-1R inv ag)
Cc1cccc(N2C(=O)CC(Sc3ccccc3C(=O)O)C2=O)c1 (stereo unspecified)	VP16 counter 5µM, RORgamma inh inconclusive
CCn1cc(C(=O)O)c(=O)c2cnc(N3CCN(C(=S)NC(=O)c4ccccc4)CC3)nc21	RORgamma inh 2.5µM
Nc1ccccc1SC1CC(=O)N(c2ccc3c(c2)OCO3)C1=O (stereo unspecified)	none
Cc1oc(-c2ccccc2F)nc1CS(=O)(=O)CC(=O)N1CCN(c2ccc(Cl)cc2)CC1	GLP-1R inv ag inconclusive (no result: VP16 counter, RORgamma inh)
CNC(=S)N1CCN(C(c2ccccc2)c2ccccc2)CC1	GLP-1R inv ag inconclusive
CC(C)(C)NC(=S)NCC1CC1	VP16 counter inconclusive, RORgamma inh 7.1µM
Cc1ccc(C)c(-c2cc(C(=O)Nc3nccs3)c3ccccc3n2)c1	VP16 counter inconclusive, GLP-1R inv ag inconclusive, RORgamma inh 13µM
CC12CC3CC(C)(C1)CC(C(=O)N1CCN(C(=O)C4CCCO4)CC1)(C3)C2 (stereo unspecified)	none (no result: VP16 counter, RORgamma inh)
O=S(=O)(NCc1nc2cccnc2n1Cc1ccccc1)c1ccc2c(c1)CCCC2	none (no result: GLP-1R agonist, VP16 counter, RORgamma inh)
C=CCN(c1ccccc1OC)S(=O)(=O)c1cccc(C(=O)OCC(=O)c2c[nH]c3ccccc23)c1	GLP1R cytotox inconclusive, GLP-1R inv ag 5µM
CC(=O)c1ccc(OCc2cc(C(=O)N(C)Cc3nc4c(C)cccc4[nH]3)no2)cc1	none
Cc1ccc(-c2nnn(C/C(N)=N/O)n2)cc1	VP16 counter 2.8µM, RORgamma inh 2.8µM
Cn1ccnc1SCC(=O)N1CCc2ccccc21	VP16 counter inconclusive, GLP1R cytotox inconclusive
COC(=O)Nc1cc(C)nc2ccccc12	RORgamma inh inconclusive
CC(C)C(NS(=O)(=O)c1c(Cl)cccc1Cl)C(=O)OCC(=O)c1c[nH]c2ccccc12 (stereo unspecified)	GLP-1R inv ag inconclusive, RORgamma inh inconclusive
CC(C)=CC(=O)Oc1ccc(C(=O)N(C)c2ccccc2I)cc1	none (no result: GLP-1R agonist, GLP1R cytotox, GLP-1R inv ag)
O=C(N/N=C/C=C/c1ccc2c(c1)OCO2)c1ccc([N+](=O)[O-])cc1	VP16 counter 10µM, RORgamma inh 2µM
Cn1c(=O)c2c(nc(NCc3ccco3)n2C)n(C)c1=O	none
Cc1ccc(C2(c3noc(CN(C)Cc4cccnc4)n3)CCCC2)cc1	VP16 counter 13µM, GLP-1R inv ag inconclusive, RORgamma inh inconclusive
CCOC(=O)N1CCN(CC(=O)Nc2c(C(=O)OC)[nH]c3cc(C)ccc23)CC1	none
CCCCCCCCCCCCCCC(C(=O)O)C(O)(CC(=O)OC)C(=O)O (stereo unspecified)	VP16 counter inconclusive (no result: GLP-1R agonist, GLP1R cytotox, GLP-1R inv ag)
O=C(NC(=S)Nc1cc(-c2nc3ccccc3[nH]2)ccc1Cl)c1ccc2c(c1)OCO2	GLP1R cytotox inconclusive, GLP-1R inv ag inconclusive, RORgamma inh 13µM
N/C(Cn1cncn1)=N\NC(=O)c1ccc(Cl)cc1Cl	VP16 counter inconclusive, RORgamma inh inconclusive
Cc1c(C2=CCN(S(=O)(=O)c3cccc(Cl)c3)CC2)c2ccccc2n1CC(=O)N1CCCC1	none (no result: GLP-1R agonist, VP16 counter, RORgamma inh)
CCOc1ccccc1NC(=O)CSc1nc2c(oc3ccccc32)c(=O)n1C(C)C	none (no result: GLP-1R agonist, VP16 counter, RORgamma inh)
Cc1cc(C(=O)CSc2nnc(N)s2)c(C)n1Cc1cccs1	VP16 counter 11µM, GLP-1R inv ag inconclusive, RORgamma inh 8.9µM
COc1cc(OC)cc(C(=O)NC(=S)N2CCCCC2c2cccnc2)c1 (stereo unspecified)	VP16 counter 4µM
Cc1ccc(C)c(-n2cc(CNCCCn3cccn3)c(-c3ccccc3)n2)c1	GLP-1R inv ag 11µM, RORgamma inh 10µM
COc1cc(NS(C)(=O)=O)ccc1Nc1c2ccccc2nc2ccccc12	GLP1R cytotox inconclusive, GLP-1R inv ag inconclusive, RORgamma inh 20µM
CCCN(CC1CC1)C(=S)Nc1ccc(C(C)=O)cc1	RORgamma inh inconclusive
Cc1ccccc1C(=O)NCC(=O)c1ccccc1	none (no result: VP16 counter, RORgamma inh)
c1ccc(-c2noc(-c3cccc4ccccc34)n2)nc1	VP16 counter 10µM, GLP-1R inv ag inconclusive, RORgamma inh inconclusive
O=C(NC1CCCCC1)C(c1cccnc1)N(C(=O)CCl)c1cccc(Cl)c1 (stereo unspecified)	VP16 counter inconclusive, GLP1R cytotox inconclusive, GLP-1R inv ag inconclusive, RORgamma inh 13µM
COc1ccc(C(=O)O/N=C(\N)Cc2ccc(Cl)cc2)cc1OC	VP16 counter 16µM, GLP1R cytotox inconclusive, GLP-1R inv ag 7.9µM, RORgamma inh inconclusive
CCOC(=O)c1c(C)oc2c1c(C=NCCO)c(O)c1ccccc12	VP16 counter inconclusive, RORgamma inh 11µM
Cn1c(=O)c2c(nc(NCc3ccco3)n2C/C=C/c2ccccc2)n(C)c1=O	VP16 counter 4.5µM, RORgamma inh 2.2µM
CS(=O)(=O)c1ccc2nc(NC(=O)c3cccs3)sc2c1	VP16 counter 8.9µM, GLP-1R inv ag inconclusive, RORgamma inh 14µM
NC(CSC1(c2ccc(F)cc2)c2ccccc2-c2ccccc21)C(=O)O (stereo unspecified)	GLP-1R inv ag inconclusive (no result: VP16 counter, RORgamma inh)
COc1cc(OC)c(N(C)S(=O)(=O)c2cccc(C(=O)OCC(=O)c3c[nH]c4ccccc34)c2)cc1Cl	GLP-1R inv ag inconclusive
COc1cc(OC)cc(-n2nnnc2SCC(=O)N2CCCc3ccccc32)c1	none
Cc1ccc(SCC(Cc2ccccc2)N2CCN(C)CCC2=O)cc1 (stereo unspecified)	none (no result: GLP-1R agonist, GLP1R cytotox, GLP-1R inv ag)
COc1ccc2nc(NC(=O)c3cc(C)oc3C)sc2c1	VP16 counter inconclusive, RORgamma inh inconclusive
Cc1nn(-c2ccccc2)c(N)c1N=Nc1ccc2ccccc2c1	GLP-1R inv ag inconclusive, RORgamma inh 1.1µM
COC(=O)c1ccccc1NC(=S)NC(NC(=O)c1ccco1)C(Cl)(Cl)Cl (stereo unspecified)	RORgamma inh 7.9µM
COCCn1c(=O)c(-c2cccc(C#N)c2)nc2cnc(Oc3ccc(OC)cc3)nc21	RORgamma inh inconclusive (no result: GLP-1R agonist, GLP1R cytotox, GLP-1R inv ag)
CNC(=S)NNC(=O)CSCc1c(Cl)cccc1Cl	VP16 counter 20µM, RORgamma inh 11.2µM
O=C(O)C1CC(=O)N(c2ccc(OCc3ccccc3Cl)cc2)C1 (stereo unspecified)	VP16 counter inconclusive, RORgamma inh 14µM
CC(NC(=O)CCCCCCN1C(=O)c2ccccc2C1=O)c1ccc2c(c1)CCCC2 (stereo unspecified)	VP16 counter 10µM, GLP-1R inv ag inconclusive, RORgamma inh inconclusive

High-throughput results from PubChem.
